Source: PubChem BioAssay (NCATS)
Inconclusive results are not listed. A number with no mark means an inactive call. The source made the active and inactive calls. Calls follow the shape of the dose curve; as a rule, active = well fitted curve in either direction with a large enough effect (not every such curve was filed as active); inconclusive = small, poorly fitted or top-dose-only effect, or another doubt; inactive = flat fitted curve, though single readings scatter.

assay: Stat Signaling Pathway (AID 446); conditions: ME-180 (cervical carcinoma) SIE beta-lactamase reporter, IL-6 stimulated, 5 h; series mostly up to 17.2 µM; activity, negative = inhibition: at the top concentration
Experimental: NCGC Assay Overview: The IL-6/STAT signaling pathway was assayed in ME-180 cervical carcinoma cells by a beta-lactamase reporter gene controlled by a STAT Inducible Element (SIE). This reporter is induced by IL-6 at 40 pM AC50 and inhibited by the pan JAK inhibitor, 2-(1,1-Dimethylethyl)-9-fluoro-3,6-dihydro-7H-benz[h]-imidaz[4,5-f]isoquinolin-7-one, at approximately 10 nM AC50. Plated cells were incubated overnight and on the following day, stimulated with 40 pM IL-6 for 5 hrs. The assay was screened at the AC50 of IL-6 activation to identify both inhibitors and activators of IL-6/STAT signaling.
NCGC Assay Protocol Summary: Cells were trypsinized, washed in assay medium (AM, OPTI MEM with 0.5% fetal bovine serum, 0.1 mM nonessential amino acids, 1 mM sodium pyruvate, 10mM HEPES pH 7.3, 100U/ml penicillin, and 100 ug/ml streptomycin) and suspended at 6 x 10e5/ml in AM. Approximately […] cells in 5 uL/well was dispensed into 1536 well plates and the cells were incubated overnight at 37 C. 23 nL of compound were delivered by a pin tool and 1 uL of IL-6 (40 pM final concentration in AM) was added. After centrifugation at 1000 rpm for less than a minute, plates were incubated at 37C for 5 hrs. One uL of detector mix (LiveBLAzerTM, Invitrogen) was added, the plates incubated at room temperature for 2.5 hrs, and fluorescence intensity at 460 and 530 nm emission was measured at 405 nm excitation by an Envision (Perkin Elmer) or Safire II (Tecan). Data were normalized by GeneData to the controls for AC90 stimulation (300 pM IL-6) and to AC90 inhibition (125 nM Jak inhibitor, 40 pM IL-6 in AM).
% is scaled to controls: 0 for no effect and ±100 for the full control effect.

Row | Compound | activity, negative = inhibition | outcome
1 | NS(=O)(=O)c1cc2c(cc1Cl)N[C@@H](C(Cl)Cl)NS2(=O)=O | -9.09% | 
2 | CCC(=O)O[C@@H]1[C@H](C)O[C@H](O[C@H]2[C@@H](N(C)C)[C@H](O)[C@@H](O[C@@H]3[C@@H](CC=O)C[C@@H](C)[C@@H](O)/C=C\C=C/C[C@@H](C)OC(=O)C[C@@H](OC(=O)CC)[C@H]3OC)O[C@H]2C)C[C@]1(C)O | -4.78% | 
3 | C[C@H]1CC[C@]2(OC1)O[C@@H]1C[C@@H]3[C@@H]4CC[C@H]5C[C@@H](O)CC[C@]5(C)[C@@H]4CC(=O)[C@@]3(C)[C@H]1[C@@H]2C | 32.2% | 
4 | COc1ccc2c(c1)N(C[C@@H](C)CN(C)C)c1ccccc1S2 | -18.4% | 
5 | NCc1ccccc1CC(=O)N[C@@H]1C(=O)N2C(C(=O)O)=C(CSc3nnnn3CC(=O)O)CS[C@@H]12 | -11.7% | 
6 | C[C@@H]1C[C@@H]2[C@H]3CCC4=CC(=O)C=C[C@]4(C)[C@]3(F)[C@@H](O)C[C@]2(C)[C@@]1(O)C(=O)CO | 0.669% | 
7 | C=C1c2c(Cl)ccc(O)c2C(O)=C2C(=O)[C@@]3(O)C(O)=C(C(N)=O)C(=O)[C@@H](N(C)C)[C@@H]3[C@@H](O)[C@H]12 | -4.03% | 
8 | CC(=C(CCOP(=O)(O)O)SC(=O)c1ccccc1)N(C=O)Cc1cnc(C)nc1N | 1.75% | 
9 | C=C1CC23C[C@H]4[C@@H]5[C@@]6(C)C[C@H](OC(=O)c7ccccc7)[C@@H](OC(C)=O)[C@]57[C@@H]2[C@@H](OC(C)=O)[C@H]1[C@@H](O)[C@H]3[C@H]7N4C6 | -2.34% | 
10 | C[C@H](CCC(=O)O)[C@H]1CC[C@@H]2[C@@H]3[C@@H](O)C[C@H]4C[C@@H](O)CC[C@@]4(C)[C@H]3CC[C@@]21C | 5.35% | 
11 | CN(C)CCn1nnnc1SCC1=C(C(=O)O)N2C(=O)[C@@H](NC(=O)Cc3csc(N)n3)[C@@H]2SC1 | -1.42% | 
12 | S=C(NC1CCCCC1)N1CCC([C@H]2C=NC=N2)CC1 | 2.05% | 
13 | C1CCN2C[C@@H]3C[C@@H](CN4CCCC[C@H]34)[C@H]2C1 | -6.99% | 
14 | CC[C@H](C)C(=O)O[C@@H]1C[C@H](C)C=C2C=C[C@H](C)[C@@H](CC[C@H]3C[C@@H](O)CC(=O)O3)[C@H]21 | -4.38% | 
15 | CNC[C@H](O)c1ccc(OC(=O)C(C)(C)C)c(OC(=O)C(C)(C)C)c1 | -0.0382% | 
16 | CCCCC[C@H](O)/C=C\[C@@H]1[C@H](O)CC(=O)[C@@H]1CCCCCCC(=O)O | 8.85% | 
17 | C[C@@H](CN1c2ccccc2Sc2ccccc21)N(C)C |  | inactive
18 | CC(=O)O[C@@H]1C(=O)[C@@]2(C)[C@H](O)C[C@H]3OC[C@]3(OC(C)=O)[C@@H]2[C@H](OC(=O)c2ccccc2)[C@@]2(O)C[C@H](OC(=O)[C@@H](O)[C@@H](NC(=O)c3ccccc3)c3ccccc3)C(C)=C1C2(C)C (stereo in doubt) |  | inactive
19 | O=C(N/N=C\c1ccc([N+](=O)[O-])o1)c1ccc(O)cc1 | -9.13% | 
20 | C[C@H](O)Cn1cnc2c1c(=O)n(C)c(=O)n2C | 13.5% | 

Row | Compound | activity, negative = inhibition | outcome
21 | Cc1onc(-c2c(Cl)cccc2Cl)c1C(=O)N[C@H]1C(=O)N2[C@H]1SC(C)(C)[C@H]2C(=O)O | -7.29% | 
22 | COc1ccc([C@@H]2CC(=O)c3c(O)cc(O)cc3O2)cc1O | -10.7% | 
23 | C[C@@H]1C[C@H]2[C@@H]3C[C@H](F)C4=CC(=O)C=C[C@@]4(C)[C@]3(F)[C@H](O)C[C@]2(C)[C@@]1(O)C(=O)CO | -10.9% | 
24 | NC[C@@H]1O[C@H](O[C@@H]2[C@H](O[C@@H]3O[C@H](CO)[C@@H](COC[C@H]4O[C@@H](CN)[C@@H](O)[C@@H](O)[C@@H]4N)[C@@H]3O)[C@@H](O)[C@@H](N)C[C@H]2N)[C@@H](N)[C@H](O)[C@@H]1O | -7.03% | 
25 | C[C@@]12C=CC(=O)C=C1CC[C@H]1[C@H]3CC[C@](O)(C(=O)CO)[C@]3(C)CC(=O)[C@@H]12 | 6.15% | 
26 | CN=C(NC#N)NCCSC[C@H]1N=CN=C1C | 3.21% | 
27 | COc1cc(OC)c2c(c1Cl)O[C@@]1(C2=O)[C@H](C)CC(=O)C[C@@H]1OC | -8.22% | 
28 | COCCOC(=O)C1=C(C)NC(C)=C(C(=O)OC(C)C)[C@H]1c1cccc([N+](=O)[O-])c1 | -13.9% | 
29 | O[C@H](c1cc(C(F)(F)F)nc2c(C(F)(F)F)cccc12)[C@H]1CCCCN1 | -11.5% | 
30 | CN1CCC2(CC1)CCN(C(=O)c1ccncc1)CC2 | 0.691% [at 7.69 µM] | 
31 | C[C@H](N[C@@H](C)COc1ccccc1)[C@H](O)c1ccc(O)cc1 | 12.4% | 
32 | CO[C@H]1[C@H](O[C@H]2O[C@@H](C)[C@@H](O[C@@H]3C[C@](C)(O)[C@H](OC(=O)CC(C)C)[C@H](C)O3)[C@@H](N(C)C)[C@@H]2O)[C@@H](CC=O)C[C@@H](C)[C@@H](O)/C=C\C=C/C[C@@H](C)OC(=O)C[C@H]1OC(C)=O | 1.26% | 
33 | CC1(C)S[C@@H]2[C@H](NC(=O)C(N)c3ccccc3)C(=O)N2[C@H]1C(=O)O (stereo not given in full) | 4.3% | 
34 | CO[C@]1(NC(=O)Cc2cccs2)C(=O)N2C(C(=O)O)=C(COC(N)=O)CS[C@H]21 | -3.47% | 
35 | CC(C)(C)NC(=O)[C@@H]1C[C@H]2CCCC[C@@H]2CN1C[C@H](O)[C@H](Cc1ccccc1)NC(=O)[C@@H](CC(N)=O)NC(=O)c1ccc2ccccc2n1 | -4.32% | 
36 | CCN1CCC[C@@H](OC(=O)C(c2ccccc2)c2ccccc2)C1 | 8.54% | 
37 | COc1c2c(nc3ccccc13)O[C@H]([C@@](C)(O)CO)C2 | -7.8% | 
38 | CC(C)(CS)C(=O)N1CCC[C@H]1C(=O)O | 5.22% | 
39 | NC[C@@H]1O[C@@H](O[C@H]2[C@H](O)[C@H](O[C@@H]3O[C@H](CO)[C@@H](O)[C@H](N)[C@@H]3O)[C@@H](N)C[C@H]2N)[C@H](N)C[C@@H]1O | -3.61% | 
40 | C[C@@H]1C[C@H](OC(=O)c2ccccc2O)CC(C)(C)C1 | -2.96% | 
